In the library only some 0.93% were active in any assay of this set; here they are far more common.
CIT2-GFP yeast: modulators of TOR pathway CIT2-GFP in S. cerevisiae; 320,000 compounds, 0.065% hits; S. cerevisiae CIT2-GFP strain, flow cytometry, 3 h; 100 means same as DMSO wells; GFP response vs DMSO, % at 10 µM;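 active means GFP response relative to DMSO above a set limit, near the screen mean plus 3 SD, cut at about 150% in these data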;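 further: ratio of well median GFP fluorescence to mean of DMSO wells on the plate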
RPL19A-GFP yeast: alters RPL19A-GFP fluorescence in TOR pathway yeast screen; S. cerevisiae RPL19A-GFP strain, flow cytometry, 3 h; stronger effect = lower value; percent response vs DMSO, % at 10 µM; 330,000 compounds, 0.3% hits; AID 2025;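 active means percent response vs DMSO below 50%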;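 further: median channel GFP fluorescence of the barcoded RPL19A-GFP strain; lower means less RPL19A-GFP as with rapamycin TOR inhibition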
MEP2 TOR yeast: yeast TOR pathway MEP2-GFP modulation | 330,000 compounds, 0.51% hits | S. cerevisiae MEP2-GFP strain, flow cytometry GFP, 3 h; 100% = DMSO control level | GFP response vs DMSO, % at 10 µM;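 active means GFP response versus DMSO above a set limit, roughly screen mean plus 3 SD, cut at about 180% in these data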;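 further: median GFP fluorescence of the barcode-gated MEP2-GFP cells per well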
AGP1 TOR yeast: modulators of TOR pathway AGP1-GFP in S. cerevisiae | S. cerevisiae AGP1-GFP multiplex flow cytometry, 3 h; GFP as percent of DMSO wells | 320,000 compounds, 0.02% hits | GFP response vs DMSO, % at 10 µM;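 active means GFP response relative to DMSO above a set limit, near screen average plus 3 SD, cut at about 150% in these data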;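 further: median GFP channel fluorescence of the gated AGP1 strain per well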
LAP4-GFP MLPCN: alters LAP4-GFP fluorescence in TOR pathway yeast screen; AID 2023; GFP response vs DMSO, % at 10 µM; 320,000 compounds, 0.34% hits; S. cerevisiae LAP4-GFP multiplex, flow cytometry GFP, 3 h; median GFP as percent of DMSO wells;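 active means GFP response vs DMSO above a set limit, about the screen mean plus 3 SD, cut at about 150% in these data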
LAP4-GFP pick2: reconfirmed LAP4-GFP TOR pathway modulator in yeast. shares compounds with LAP4-GFP MLPCN. S. cerevisiae LAP4-GFP strain, flow cytometry GFP, 3 h. GFP response vs DMSO, % at 10 µM. 590 compounds, 20% hits. AID 2621;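 active means GFP signal as percent of the solvent control above about 150%, meaning raised reporter expression, limit read from the data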
MEP2 cherry2: second confirmation of modulators of TOR reporter MEP2-GFP in yeast; shares compounds with LAP4-GFP MLPCN; S. cerevisiae MEP2-GFP strain, flow cytometry GFP, 3 h; GFP response vs DMSO, % at 10 µM; 590 compounds, 10% hits; AID 2622;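 active means GFP signal above 150% of the solvent control wells, that is a rise of more than half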;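 further: median channel GFP fluorescence of all gated yeast cells per well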
RPL19A GFP CP2: yeast RPL19A-GFP TOR reporter modulation, second cherry pick; AID 2623; GFP response vs DMSO, % at 10 µM; S. cerevisiae RPL19A-GFP strain, flow cytometry GFP, 3 h; stronger effect = lower value; 100% means same as DMSO wells; 590 compounds, 3% hits; shares compounds with LAP4-GFP MLPCN;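 active means under 65% GFP response relative to DMSO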;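 further: median GFP channel fluorescence per well over the all cells gate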
CIT2-GFP pick2: second confirmation of modulators of TOR reporter CIT2-GFP in yeast; shares compounds with LAP4-GFP MLPCN; S. cerevisiae CIT2-GFP strain, flow cytometry GFP, 3 h; DMSO control wells read 100%; GFP response vs DMSO, % at 10 µM; 590 compounds, 8% hits;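 active means GFP response vs DMSO above about 150%, limit read from the data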;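 further: median green fluorescence per well over all gated yeast cells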
AGP1 GFP CP2: second confirmation of modulators of TOR reporter AGP1-GFP in yeast. percent response vs DMSO, % at 10 µM. shares compounds with LAP4-GFP MLPCN. 590 tested, under 10 active. S. cerevisiae AGP1-GFP strain, flow cytometry GFP, 3 h;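 active means over 150 percent of DMSO response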;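 further: median GFP channel fluorescence over all cells without mother daughter split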
s288c autofluor: compound is autofluorescent in yeast s288c cells; shares compounds with LAP4-GFP MLPCN; S. cerevisiae s288c, 520 nm autofluorescence, flow cytometry, 3 h; stronger effect = higher value; zero means same as solvent-only cells; fluorescence change (kMESF span) at 33 µM; 610 tested, under 10 active; AID 2757;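 active means fluorescence span over the dose series, or activity score, above about 33, limit read from the data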
s288c autofl DR: yeast s288c autofluorescence artifact in dose response. S. cerevisiae s288c parental, compound autofluorescence, flow cytometry, 3 h. AID 488829. shares compounds with LAP4-GFP MLPCN. 110 tested, under 10 active. fluorescence change (span) at 33 µM;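 active means fluorescence change span, or the activity score built from it, above 25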
TORC1 bypass: compounds blocking wildtype yeast growth but not TORC1 bypass cells; shares compounds with LAP4-GFP MLPCN; S. cerevisiae BY4741 spot growth rating, 48-72 h; stronger effect = lower value; growth rating (0-3) at 30 µM; 120 tested, under 10 active; AID 504456;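 active means growth rating at most 1 for wild type yeast while the TORC1 bypass strain still grows fully, rated 3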
Hits are given with their value; n = inactive; x = not tested or not shown; [ ] = remark or other dose.

SMILES	CIT2-GFP yeast	RPL19A-GFP yeast	MEP2 TOR yeast	AGP1 TOR yeast	LAP4-GFP MLPCN	LAP4-GFP pick2	MEP2 cherry2	RPL19A GFP CP2	CIT2-GFP pick2	AGP1 GFP CP2	others
O=[N+]([O-])c1ccc(N=Nc2c(Cl)cc(O)cc2Cl)cc1	n	n	n	n	278	x	x	x	x	x	s288c autofluor=n
CCOC(=O)c1cn2nc(Oc3ccc(C#N)cc3)ccc2n1	n	n	n	n	n	x	x	x	x	x
COc1ccc(CCC(C)N2CCC(CO)(Cc3ccccc3)CC2)cc1 (stereo not given)	n	n	n	n	n	x	x	x	x	x
CN(C)c1ccc(N=Cc2nc(-c3ccccc3)oc2OC(=O)c2ccccc2)cc1	n	n	n	n	n	x	x	x	x	x	s288c autofluor=n
N#C/C(=C/c1ccc(N2CCCCC2)o1)c1cccc(F)c1	n	n	n	n	152	n	n	n	n	n
O=C(Oc1ccnc2cc(Cl)ccc12)N1CCCCCC1	n	n	422	185	n	x	x	x	x	x	s288c autofluor=n;s288c autofl DR=n;TORC1 bypass=n
Cc1ccc(NC(=O)CN(C)C(=O)CSc2nnc(N)s2)cc1	n	n	n	n	n	x	x	x	x	x
O=[N+]([O-])c1c(NC2CCCCC2)nc(NCc2ccccc2)nc1N1CCOCC1	x	x	x	x	x	x	x	x	x	x	TORC1 bypass=n
COc1cc(/C=C2\N=C(C)OC2=O)cc(Cl)c1OC(C)=O	n	n	n	n	n	x	x	x	x	x
O=C(CN1C(=O)NC2(CCCCCC2)C1=O)NCCc1ccccc1	n	n	n	n	n	x	x	x	x	x
COc1ccccc1CCNC(=O)Cn1ccc2cc(S(=O)(=O)N3CCC(C)CC3)ccc21	n	n	n	n	n	x	x	x	x	x
O=C1N(c2ccccc2C(F)(F)F)O[C@@]1(c1ccccc1)C1CCCCC1	n	n	n	n	n	n	n	n	n	n	s288c autofluor=n
CCN(CC)c1ccc(/C=C2/C(=O)c3ccc(C(=O)O)cc3C2=O)cc1	231	n	365	n	298	285	377	n	250	n	s288c autofluor=n
Cc1ccc(C2=NOC(=O)/C2=C\c2ccc(C)o2)cc1	n	n	n	n	203	x	x	x	x	x	s288c autofluor=n;s288c autofl DR=n;TORC1 bypass=n
CSc1nnc(-c2cc3c(s2)-c2ccccc2CC3)o1	n	n	n	n	151	n	n	n	n	n
O=C(NNc1ccccc1)Nc1ccccc1F	n	n	n	n	n	x	x	x	x	x
CCOC(=O)c1nn(-c2ccc(OCC)cc2)c2nc(-c3ccco3)c(C#N)c(=O)n12	n	n	n	n	n	n	n	n	n	n
Cc1ccc(C(=O)NCCC(=O)N2CCCC2)cc1	n	n	n	n	n	x	x	x	x	x
Cc1cccc(N=C2NC(=O)/C(=C/C=C/c3ccco3)S2)c1C	n	n	n	n	162	190	n	n	n	n	s288c autofluor=n
Cc1ccc(N=Nc2ccc(O)c3ncccc23)cc1	n	n	n	n	157	188	n	n	150	n	s288c autofluor=n
CCc1ccc(OC)c(S(=O)(=O)NCc2cccs2)c1	n	n	n	n	n	x	x	x	x	x
CCN(CC)S(=O)(=O)c1cccc(NC(=O)CCSc2ccc(Cl)cc2)c1	n	n	n	n	n	x	x	x	x	x
CCOC(=O)c1ccc(NC(=O)C(=O)NCC2(c3ccc(OC)cc3)CCOCC2)cc1	n	n	n	n	n	x	x	x	x	x
Cc1ccc(C(=O)Sc2cccccc2=O)cc1	n	n	n	n	244	x	x	x	x	x	s288c autofluor=n
CNc1nc(N)c([N+](=O)[O-])c(NCC2CCCO2)n1 (stereo not given)	n	n	n	n	n	x	x	x	x	x	s288c autofl DR=n;TORC1 bypass=n
SMILES	CIT2-GFP yeast	RPL19A-GFP yeast	MEP2 TOR yeast	AGP1 TOR yeast	LAP4-GFP MLPCN	LAP4-GFP pick2	MEP2 cherry2	RPL19A GFP CP2	CIT2-GFP pick2	AGP1 GFP CP2	others
CN(CC(=O)NCc1cccs1)CC(=O)Nc1ccc(F)c(F)c1F	n	n	n	n	n	x	x	x	x	x
CCOc1ccccc1NC(=O)COC(=O)COc1c(Cl)cc(Cl)c2ccc(C)nc12	n	n	n	n	n	x	x	x	x	x
O=C(NCC1CCCO1)C(=O)N/N=C\c1ccc2c(c1)OCO2 (stereo not given)	n	n	n	n	n	x	x	x	x	x
CCN(CC(=O)NC(C)(C)C)C(=O)COc1c(Cl)cc(Cl)c2ccc(C)nc12	n	n	n	n	227	x	x	x	x	x	s288c autofluor=n
COC(=O)CSc1nc(C)c2c(n1)CCCC2	n	n	n	n	n	x	x	x	x	x
Oc1ccc(F)c2cccnc12	n	n	n	n	n	x	x	x	x	x
CSCCC(C)N1CCC(Oc2ccc(C(=O)N3CCCC3)cc2)CC1 (stereo not given)	n	n	n	n	n	x	x	x	x	x
Cc1cc(=O)[nH]c(N/N=C/c2sccc2C)n1	n	n	n	n	n	x	x	x	x	x
Nc1nc(NC2CCCCC2)nc(Nc2cccc(F)c2)c1[N+](=O)[O-]	x	x	x	x	x	x	x	x	x	x	s288c autofl DR=n;TORC1 bypass=n
CC(=O)c1cccc([N+](=O)[O-])c1	n	n	n	n	n	x	x	x	x	x
Cc1ccc(NC(=O)c2cc(N3C(=O)C=CC3=O)ccc2N2CCOCC2)cc1Cl	n	n	n	n	153	162	183	n	n	n	s288c autofluor=n;s288c autofl DR=n;TORC1 bypass=n
O=C(c1ccccc1Cl)N1CCN(c2ncccn2)CC1	n	n	n	n	n	x	x	x	x	x
CCOC(=O)c1c(N)nc(NC)nc1Nc1cccc(F)c1	x	x	x	x	x	x	x	x	x	x	TORC1 bypass=n
N#CCCn1cc(C(=O)N2CCCCC2)c(-c2cccc([N+](=O)[O-])c2)n1	n	n	n	n	n	x	x	x	x	x

Screening data (PubChem BioAssay)
